The supplement of paper PMC3334620
In all, about 33,000 sequences were measured (“E-score (-0.5 to 0.5)”: median about -0.041, highest 2% from about 0.37 on). The sample as a whole holds a higher share of the highest values than the screen did.

target: T1, Ecm22 (UniProt Q05958); experiment: PBM E-score (8-mer binding enrichment) (E-score (-0.5 to 0.5)); higher = stronger / more preferred TF binding; settings: protein concentration: 200 nM; construct: GST-full length
T1 sequence: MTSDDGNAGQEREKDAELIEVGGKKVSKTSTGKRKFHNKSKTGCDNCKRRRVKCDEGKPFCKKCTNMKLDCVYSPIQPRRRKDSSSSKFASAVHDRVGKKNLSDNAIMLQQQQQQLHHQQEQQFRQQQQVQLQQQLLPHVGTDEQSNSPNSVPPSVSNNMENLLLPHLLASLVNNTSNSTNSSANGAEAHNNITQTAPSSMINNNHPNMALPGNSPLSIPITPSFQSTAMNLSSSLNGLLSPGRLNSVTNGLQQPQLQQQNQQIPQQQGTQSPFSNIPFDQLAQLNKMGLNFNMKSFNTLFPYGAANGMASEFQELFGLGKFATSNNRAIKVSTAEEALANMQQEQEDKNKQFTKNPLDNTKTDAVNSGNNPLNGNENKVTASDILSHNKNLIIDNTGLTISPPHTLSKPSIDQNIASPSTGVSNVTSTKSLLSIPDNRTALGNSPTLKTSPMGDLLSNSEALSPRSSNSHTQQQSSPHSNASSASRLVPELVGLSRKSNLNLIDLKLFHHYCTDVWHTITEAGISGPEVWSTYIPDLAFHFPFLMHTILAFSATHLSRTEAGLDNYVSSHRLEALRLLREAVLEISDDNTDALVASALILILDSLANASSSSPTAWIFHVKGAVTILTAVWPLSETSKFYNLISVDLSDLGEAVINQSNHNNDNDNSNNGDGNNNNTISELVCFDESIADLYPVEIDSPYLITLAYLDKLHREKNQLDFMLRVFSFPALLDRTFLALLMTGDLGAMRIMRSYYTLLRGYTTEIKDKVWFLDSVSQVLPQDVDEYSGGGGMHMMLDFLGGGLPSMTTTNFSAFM
How it was run: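 E-scores (a modified Wilcoxon-Mann-Whitney statistic) were assigned by the Universal PBM Analysis Suite to every ungapped eight-base word pooled with its reverse complement. The input came from universal all-10-mer Agilent arrays made double-stranded by primer extension and probed with GST-tagged yeast transcription factors at about 100-200 nM. Fluorescent anti-GST detected bound protein, and masliner normalised the scans.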

| Sequence | PBM E-score |
| --- | --- |
| ACGAGTAT | 0.382 |
| AAAACTCG | 0.182 |
| AGGTCGTG | -0.13 |
| GATACGAC | 0.464 |
| CGCATACA | 0.111 |
| CCGTACGA | 0.445 |
| GAGAGCAC | -0.00667 |
| CGTACGGA | 0.373 |
| ACACGACT | 0.117 |
| CTACGACA | 0.347 |
| ACGCCCAC | -0.181 |
| CACGACCG | 0.0498 |
| ACCTCACA | -0.106 |
| ACTCTACG | 0.265 |
| ACTTCCAA | -0.156 |
| ATTAAACC | -0.0934 |
| AAACGAAA | 0.449 |
| GGTTCGTA | 0.443 |
| GCGAACAA | 0.148 |
| AACGATAA | 0.382 |
| ACGCGAGA | 0.281 |
| AGAAACGA | 0.424 |
| AAGACGGG | -0.114 |

| Sequence | PBM E-score |
| --- | --- |
| ACGACCTA | 0.384 |
| ATACGTAC | 0.342 |
| ACGAGACA | 0.315 |
| GTCGTACA | 0.484 |
| TCCAGCGA | -0.115 |
| CCGGAACG | 0.445 |
| AGCCCTGG | -0.233 |
| CCGAGTTA | 0.0641 |
| CTTTCCGC | -0.0543 |
| GAAGTGTC | -0.055 |
| ACGCTACA | -0.0355 |
| ACTGGGGC | -0.276 |
| GTACGGGA | 0.419 |
| CTACGGCA | 0.1 |
| AAAATACC | 0.0602 |
| CGACCTCG | 0.183 |
| AGCATCGG | -0.0521 |
| GCGTATTA | 0.031 |
| GCGAAGTA | 0.112 |
| TACGAACA | 0.452 |
| GCATAGGC | -0.178 |
| ACGGAGCC | -0.084 |
| CCCGTTAA | 0.256 |

| Sequence | PBM E-score |
| --- | --- |
| AAACGCAT | 0.0604 |
| GGCGTTAA | -0.0419 |
| CCCCTCTA | -0.112 |
| CCTGTACC | -0.0544 |
| ACACGACC | 0.186 |
| GCAACGAC | 0.417 |
| CCTTTCGA | 0.142 |
| GTCTCGTA | 0.461 |
| GGCCGACC | -0.224 |
| CTACGAAA | 0.302 |
| CCAGTCAA | -0.166 |
| GACCGTAC | 0.362 |
| CCGCGCGG | 0.263 |
| ATACGGAG | 0.385 |
| AAGGTGTA | -0.0872 |
| AGAGGGAT | -0.0615 |
| CATACGCA | 0.216 |
| AAGTACCG | 0.152 |
| CATCGTGC | 0.164 |
| CCGCGCTA | 0.0135 |
| CTAGGGAC | -0.323 |
| GCGAAATA | 0.0791 |
| ACTCGTAG | 0.34 |

| Sequence | PBM E-score |
| --- | --- |
| CACGTAAA | 0.106 |
| AAATCGTC | 0.127 |
| ACGCTCGG | 0.21 |
| GGCCGTAA | 0.244 |
| GTTAGACA | -0.137 |
| AACGAAAC | 0.389 |
| CAAACGAG | 0.463 |
| CTGAAGAC | 0.056 |
| AACGAAAA | 0.364 |
| CGTATAAA | 0.477 |
| AGACGACA | 0.0702 |
| GACCTGAC | -0.172 |
| CCTTCGTC | 0.0674 |
| CGTAACGA | 0.338 |
| CTCGCTCA | 0.358 |
| GTTAACTA | 0.106 |
| ATTAAACA | -0.163 |
| AGAGGGGG | -0.0644 |
| AGTTCGTA | 0.449 |
| AACACAAT | -0.00044 |
| GCTCGCTA | 0.31 |
| GAACGGAC | 0.279 |
| ACGTAAGA | 0.105 |

| Sequence | PBM E-score |
| --- | --- |
| CCAAGACA | -0.257 |
| CCCGACCC | 0.092 |
| GCATACGC | 0.199 |
| CGCCTTTC | 0.0685 |
| GTAAACCA | 0.0466 |
| CGGTCTGC | 0.0314 |
| ACCCGTAT | 0.391 |
| ACAGGTCC | -0.142 |
| GCCCGTGA | -0.115 |
| TAACGACA | 0.352 |
| AGCAGCCG | -0.0197 |
| CTACAGTC | -0.0606 |
| GACGAACA | 0.0113 |
| AGGAGCGA | 0.328 |
| CAAACGTA | 0.186 |
| ACGTCGCG | 0.162 |
| GGTCTAAC | -0.0964 |
| ATAGGATC | -0.135 |
| TTCTTAAA | -0.107 |
| ACAGCCCT | -0.279 |
| TCGAACGA | 0.373 |
| ACTCGGAT | 0.318 |
| ACATAGCA | -0.131 |

| Sequence | PBM E-score |
| --- | --- |
| AGGATTAC | -0.0965 |
| ACCCTTGG | -0.233 |
| AGCGAACA | 0.198 |
| CCTACGGA | -0.34 |
| ACGCCCAG | -0.143 |
| CCCGTAAA | 0.32 |
| CATAAACC | -0.0464 |
| AGTTACGC | 0.071 |
| GAATACGC | 0.152 |
| AATTCGTC | 0.0772 |
| GGCGGCAC | 0.0476 |
| AGTTCCTA | 0.102 |
| ATACGGCC | 0.388 |
| GACCCTCC | 0.00379 |
| GTTTCGGA | 0.215 |
| CACGATCA | -0.00633 |
| TTATAGAA | -0.0153 |
| CGAAATCG | 0.111 |
| CGTTCGGA | 0.274 |
| CGTACAAA | 0.412 |
| TAACCCCA | -0.181 |
| CGTTGAGC | 0.0667 |
| CACAGAAC | 0.00026 |

| Sequence | PBM E-score |
| --- | --- |
| CATACGAG | 0.481 |
| ATATACGG | 0.441 |
| CAGGTACC | -0.126 |
| AACGAGAA | 0.424 |
| ATGGACAT | -0.107 |
| AATTTACG | 0.303 |
| CGCTACAA | 0.0321 |
| TCGTTCAA | 0.448 |
| GGCTACGA | 0.424 |
| TAATCGCA | 0.215 |
| AGCCACGC | -0.14 |
| CGTACCCC | 0.453 |
| GTCCTGGA | -0.225 |
| AGTCGTAG | 0.304 |
| CGGAAACG | 0.269 |
| CGCGTAAG | 0.165 |
| ACGAACAG | 0.282 |
| CATAACAC | 0.0539 |
| GCGTACTA | 0.152 |
| CTAACGAA | 0.219 |
| AGACTCAC | -0.22 |
| AAACGGCA | 0.294 |
